Source: PubChem BioAssay
LANA-H2B inh = blockers of LANA interaction with H2A/H2B – biochemical, FP readout, HTS, primary screen. cell-free LANA-H2A/H2B peptide, fluorescence polarization. inhibition, % (test concentration not listed). actives 0.6% (n = 320,000); in the data active means inhibition mostly above about 10%, no sharp cut-off; inactive means mostly below about 6.7%
GRK2 inh = compounds blocking aptamer binding on GRK2 – biochemical, human GRK2, bead flow cytometry, HTS, primary screen; FAM-aptamer displacement from GRK2; actives 0.59% (n = 330,000); inhibition of aptamer binding, % at 10 µM; Beta-adrenergic receptor kinase 1 (Homo sapiens), P25098;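 active means inhibition of aptamer binding above 40%, roughly 3 SD of noise, on plates passing a quality check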;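 further: median bead fluorescence of bound FAM aptamer so fluorescent compounds give negative values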
DSG3 Ab inh = inhibitors of pemphigus antibody binding to DSG3, primary screen, biochemical, bead-based, flow cytometry, scFv-GFP; Desmoglein-3 (Homo sapiens), P32926; DSG3-coupled beads, scFv-anti-DSG3-GFP binding; active compounds read low; binding (percent of control), % at 10 µM; actives 0.48% (n = 310,000);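 active means binding more than 3 SD below its plate's average and above zero; inconclusive means below that plate limit but binding exactly zero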;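 further: hits lower antibody fragment binding to DSG3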
VLA-4 inh = inhibition in human VLA-4 binding assay, primary screen, VLA-4 allosteric modulator project, MLPCN library, flow cytometry, VLA-4 expressing cells; ligand binding flow cytometry; inhibition, % (about 7 µM as worked out from the volumes in the protocol); actives 0.2% (n = 330,000)
Target sequence (P13612 whole entry, looked up): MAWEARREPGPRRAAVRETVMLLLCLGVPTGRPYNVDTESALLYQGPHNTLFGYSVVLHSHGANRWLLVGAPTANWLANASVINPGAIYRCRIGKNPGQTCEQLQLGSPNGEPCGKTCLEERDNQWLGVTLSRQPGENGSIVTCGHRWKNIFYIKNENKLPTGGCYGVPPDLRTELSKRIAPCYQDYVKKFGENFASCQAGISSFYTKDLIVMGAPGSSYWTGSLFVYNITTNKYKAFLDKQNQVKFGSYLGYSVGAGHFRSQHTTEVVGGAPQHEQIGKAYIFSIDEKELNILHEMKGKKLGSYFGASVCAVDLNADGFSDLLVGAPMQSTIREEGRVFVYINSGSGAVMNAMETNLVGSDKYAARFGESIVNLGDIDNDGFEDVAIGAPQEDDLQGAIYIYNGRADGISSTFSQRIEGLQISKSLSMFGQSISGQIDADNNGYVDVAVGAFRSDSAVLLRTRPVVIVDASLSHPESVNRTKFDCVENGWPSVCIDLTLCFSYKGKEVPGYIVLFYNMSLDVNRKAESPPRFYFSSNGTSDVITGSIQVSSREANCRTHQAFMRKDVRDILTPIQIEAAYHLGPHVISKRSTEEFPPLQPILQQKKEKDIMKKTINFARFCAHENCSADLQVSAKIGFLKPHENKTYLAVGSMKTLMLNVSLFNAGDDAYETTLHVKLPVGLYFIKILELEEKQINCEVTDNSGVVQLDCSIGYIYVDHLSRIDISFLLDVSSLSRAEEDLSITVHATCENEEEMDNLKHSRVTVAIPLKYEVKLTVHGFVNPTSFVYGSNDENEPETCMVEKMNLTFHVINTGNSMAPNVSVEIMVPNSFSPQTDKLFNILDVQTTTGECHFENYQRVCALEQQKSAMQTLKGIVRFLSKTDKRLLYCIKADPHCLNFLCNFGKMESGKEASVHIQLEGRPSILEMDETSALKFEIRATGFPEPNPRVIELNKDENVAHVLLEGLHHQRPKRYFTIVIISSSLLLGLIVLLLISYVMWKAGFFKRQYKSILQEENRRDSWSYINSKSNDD
HDAC3 inhib = HDAC3 deacetylase inhibitors, primary screen, biochemical, fluorescence, cell-free homogeneous. recombinant HDAC3, fluorogenic peptide/trypsin coupled. inhibition, % at 8.3 µM. actives 0.15% (n = 320,000); in the data active means inhibition above about 26%, passing the limit was not always enough; inconclusive means no clear call, values can overlap the other calls
PKD1 kinase inh = inhibitors of human PKD1 kinase, biochemical, fluorescence polarization; Serine/threonine-protein kinase D1 (Homo sapiens), Q15139; PKD1 kinase fluorescence polarization assay; inhibition, % (test concentration not listed); actives 0.056% (n = 200,000)
* = called active by the depositor; i = inactive; u = inconclusive; x = no result shown; + = active, no number. An excerpt weighted towards active compounds, which were near 1.8% of everything screened. Unless noted, no stated cut-off is given here; in the data, active means inhibition above about 50%; inactive means the rest.

SMILES	LANA-H2B inh	GRK2 inh	DSG3 Ab inh	VLA-4 inh	HDAC3 inhib	PKD1 kinase inh
CC1CCCC(C)N1C(=O)COC(=O)C12CC3CC(CC(Cl)(C3)C1)C2 (centres undefined)	17.1*	9.0	99.1	15.7	-8.0	x
O=C(CSc1nnc(-c2ccccc2Br)o1)N1CCOCC1	20.3*	0.0	99.5	3.3	-3.9	x
CCCCc1ncc(CN2CCN(Cc3ccc(C)cc3)C(CCO)C2)[nH]1 (centres undefined)	2.7	0.0	106.1	0.0	-4.2	-2.8
CN(C)c1cccc(C(=O)NCc2ccccc2Cl)c1	-3.8	2.0	98.5	-4.8	-11.7	4.9
O=C(Nc1ccccc1)NN1CC(=O)N(c2ccc(Cl)cc2)CC1=O	0.6	0.0	108.7	41.0	12.2	x
O=C(Nc1ccccn1)C1CCN(S(=O)(=O)c2ccc(Cl)cc2)CC1	1.5	1.0	104.4	9.4	9.1	x
Cc1cc(-c2ccc(Cl)cc2)n2nc(N)nc2n1	-2.7	0.0	75.4*	11.1	-28.0	-9.5
COc1ccc(-c2cc(C(=O)N/N=C/c3ccc4c(c3)OCO4)c3ccccc3n2)c(OC)c1	4.1	2.0	77.0*	7.8	-1.9	6.6
Cc1ccc(Cn2cnc3c(nnn3Cc3ccc(Cl)cc3)c2=O)cc1	-0.5	0.0	73.2*	-1.2	-1.3	7.7
O=C(CCN1C(=O)/C(=C/c2ccccc2)SC1=S)NC1CCS(=O)(=O)C1 (centres undefined)	0.0	4.0	99.0	5.4	6.2	x
NC(=O)COc1ccc(Nc2nnc(-c3ccc(O)cc3)c3ccccc23)cc1	18.8*	0.0	99.4	-15.7	-4.3	x
CN(C)S(=O)(=O)n1cnc([C@@H]2[C@@H]3C(=O)OC[C@@H]3C[C@]23N=CN(Cc2ccccc2)C3=O)c1	3.7	0.0	100.4	21.7	u	x
CCc1nn(-c2ccccc2)c(=S)c2ccccc12	-2.1	3.0	87.9	2.2	-9.8	-2.6
O=C(N/N=C/c1ccc2ncccc2c1)c1cc(-c2cccs2)nc2ccccc12	-0.1	3.0	70.1*	-2.9	1.0	x
CCn1c(SCC(=O)O)nc2sc3c(c2c1=O)CCC3	0.4	35.0	105.7	0.7	-9.3	-7.0
COc1cccc(N(CC(=O)NCC2CCCO2)C(=O)CCC(=O)Nc2nccs2)c1 (centres undefined)	29.0*	0.0	98.2	9.7	1.8	-3.8
CS(=O)(=O)N1CCN(c2ccc(NC(=O)c3ccc(-c4ccc(Cl)cc4)o3)cc2)CC1	-11.7	0.0	88.2	-4.4	0.8	2.0
ClCc1nc2ccccc2n1Cc1ccccc1	14.6	0.0	281.0	i	-2.6	x
Oc1ccccc1/C=N/Nc1ncc(Br)cn1	+	3.0	98.0	11.2	5.8	-2.3
c1ccc(-n2cc(CN3CCCC(CN4CCCC4)C3)c(-c3ccc4c(c3)OCO4)n2)cc1 (centres undefined)	21.2*	0.0	119.8	2.4	1.1	1.0
O=C(CCC(=O)N(CC(=O)NC1CCCC1)c1ccc(F)cc1)Nc1nccs1	0.6	6.0	47.9*	0.5	-3.9	x
CCc1ccccc1N1CC(C(=O)Nc2nccs2)CC1=O (centres undefined)	2.1	1.0	131.8	9.4	-1.2	x
COc1ccc(CCn2nnnc2C(c2ccc(Cl)cc2)N2CCN(C)CC2)cc1OC (centres undefined)	3.1	0.0	102.8	7.2	6.6	-14.4
CCOC(=O)COc1c(/C=N\OC)cc(Cl)cc1OC	-2.5	3.0	109.2	-6.6	3.2	-2.5
CCN(CCCNC(=O)C1CCC(=O)N1Cc1ccccc1Cl)c1cccc(C)c1 (centres undefined)	7.9	2.0	78.4*	1.7	-4.6	-0.9
SMILES	LANA-H2B inh	GRK2 inh	DSG3 Ab inh	VLA-4 inh	HDAC3 inhib	PKD1 kinase inh
Cc1cc([N+](=O)[O-])cc2c1NC(=O)C2(O)N1CCOCC1 (centres undefined)	58.1*	2.0	98.2	-35.2	-1.9	0.5
COc1ccc(C(=O)Nc2nnc(S(=O)(=O)Cc3ccc(F)cc3)s2)cc1	17.9*	0.0	131.2	-2.0	2.9	x
CN(Cc1cc2ccccc2[nH]c1=O)S(C)(=O)=O	0.0	3.0	54.2*	8.6	-10.0	8.6
COc1ccc(N2CCN(CCNC(=O)CCCn3c(=O)[nH]c4cc(Cl)ccc4c3=O)CC2)cc1	19.5*	0.0	97.7	-3.7	-1.2	-11.7
O=C1CCc2cc(S(=O)(=O)Nc3ccccc3F)ccc2N1	i	3.0	101.9	5.9	-8.6	x
Cc1cccc(OCCSc2nc3c([nH]2)c(=N)ncn3Cc2ccccc2)c1	1.7	0.0	108.1	4.4	10.9	-6.0
Cc1cccc(N2C(=O)c3cccc4c(N)ccc(c34)C2=O)c1	61.1*	0.0	106.5	-9.0	u	x
Cc1cccc(C)c1NC(=O)CN(C)S(=O)(=O)c1ccc(-c2ccc(=O)[nH]n2)s1	-24.8	0.0	101.2	0.5	4.2	x
Nc1c(-c2ccc3c(c2)OCCO3)oc2ccccc2c1=O	1.4	0.0	98.1	7.6	8.7	x
Cc1cc([N+](=O)[O-])cnc1NC(C)c1ccccc1 (centres undefined)	-4.2	0.0	x	8.8	3.1	-8.3
CCc1ccccc1OCC(=O)Nc1cccc(S(=O)(=O)NC2=NCCC2)c1	x	1.0	94.5	-20.6	x	x
CS(=O)(=O)N(CC(=O)Nc1ccccc1C(=O)NCc1ccccc1)c1ccc2c(c1)OCCO2	85.9*	3.0	100.5	-8.4	-1.8	2.3
COc1cccc(C(=O)NCCS(=O)(=O)NCc2ccccn2)c1	1.7	0.0	100.4	23.2	3.3	x
Cc1ccc(-c2cc(N)nc(-c3ccccc3)c2)cc1	31.3*	1.0	101.9	16.7	-1.4	x
Cn1c(=O)c2c(ncn2CC(=O)N/N=C/c2c[nH]c3ccccc23)n(C)c1=O	9.0	0.0	x	12.5	-1.9	x
COC(=O)CSC1=NS(=O)(=O)c2ccccc21	-2.7	3.0	u	21.5	54.1*	-1.3
COc1cc(NC(=S)NCCCO)c(OC)cc1Cl	-1.1	42.0*	83.9	5.0	1.7	3.9
CC(NC(=O)/C=C/c1ccco1)c1nc2ccccc2n1Cc1ccccc1F (centres undefined)	2.6	3.0	81.0*	0.6	-2.2	5.2
Cc1csc(NC(=O)CSc2nc3nc(C)cc(C)n3n2)n1	5.1	0.0	100.8	-6.0	-2.6	x
